Consider ten compounds from PubChem BioAssay (NCI).

This is part of a sample that, as a whole, favours compounds with a hit. Of some 79,000 tested, about 15% had one in any assay. Unmarked numbers belong to inactive results. Active and inactive are the calls of the source. Rule as the data show it: active = growth inhibition above about 70%; inactive = the rest.

Experiment [1] is described as follows: NCI Yeast Anticancer Drug Screen. Data for the rad50 strain (AID 155).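 Also: 0% = growth of vehicle-only cultures of the same strain.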 The following applies: S. cerevisiae rad50 strain growth inhibition, active compounds read high. An outline of the steps:
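Genetically altered yeast (DNA repair pathway); compound treatment; growth inhibition vs vehicle ctrl.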

A short description of experiment [2]: NCI Yeast Anticancer Drug Screen. Data for the mec2-1 strain (AID 157). Conditions: S. cerevisiae mec2-1 strain, active compounds read high. An outline of the steps:
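Vehicle-treated cultures served as reference for growth inhibition of compound-exposed mec2-1 yeast.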

Experiment [3] is described as follows: NCI Yeast Anticancer Drug Screen. Data for the sgs1 mgt1 strain (AID 161).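 Also: 0% = growth of cultures given vehicle only.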 The following applies: S. cerevisiae sgs1 mgt1 strain, active compounds read high. An outline of the steps:
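Mutant yeast exposed to compound; growth scored against vehicle-only wells.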

A short description of experiment [4]: NCI Yeast Anticancer Drug Screen. Data for the cln2 rad14 strain (AID 165).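 Also: 0% = growth equal to vehicle treated cultures.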 Conditions: S. cerevisiae cln2 rad14 strain, active compounds read high. An outline of the steps:
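Each compound was tested on cln2 rad14 yeast. Inhibition of growth was calculated against vehicle-exposed controls.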

Experiment [5] is described as follows: NCI Yeast Anticancer Drug Screen. Data for the bub3 strain (AID 167). The following applies: S. cerevisiae bub3 mutant strain, active compounds read high. An outline of the steps:
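Yeast carrying a defined mutation is treated with each compound, and growth is compared with that of vehicle-exposed cells to give inhibition.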

Experiment [6] can be described thus: NCI Yeast Anticancer Drug Screen. Data for the mlh1 rad18 strain (AID 175). The following applies: S. cerevisiae mlh1 rad18 strain growth inhibition, active compounds read high. An outline of the steps:
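Vehicle-treated cultures served as the reference for growth inhibition in a yeast strain carrying DNA damage repair alterations exposed to each compound.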

The mark [7] stands for this setting: at 5.0 µM (retest, dose inferred, filed as 0.5).
Where [8] appears, read: at 50.0 µM (retest, dose inferred, filed as 5.0).

For `O=[N+]([O-])c1cc(C(F)(F)F)cc([N+](=O)[O-])c1CCl`, the growth inhibition in experiment [1] (setting [7]) is 100% (active); in experiment [1] (setting [8]), 100% (active); in experiment [1] (at 50.0 µM), 99.7% (active); in experiment [2] (setting [7]), 100% (active); in experiment [2] (setting [8]) it was 100% (active); in experiment [2] (at 50.0 µM) it was 99.8% (active). Further, the growth inhibition was 100% (active) in experiment [3] (setting [7]); 100% (active) in experiment [3] (setting [8]); 99.6% (active) in experiment [3] (at 50.0 µM); 100% (active) in experiment [4] (setting [7]); 100% (active) in experiment [4] (setting [8]); 99.4% (active) in experiment [4] (at 50.0 µM). Further, the growth inhibition in experiment [5] (setting [7]) was 100% (active); in experiment [5] (setting [8]), 100% (active); in experiment [5] (at 50.0 µM) it was 99.4% (active); in experiment [6] (setting [7]), 100% (active); in experiment [6] (setting [8]) it was 100% (active); in experiment [6] (at 50.0 µM), 99.7% (active).

In the case of `Clc1ccc(SCCN2CCN(CCSc3ccc(Cl)cc3)CC2)cc1`, the growth inhibition in experiment [1] (setting [7]) is 76% (active); in experiment [1] (setting [8]), 98% (active); in experiment [1] (at 50.0 µM), 83.2% (active); in experiment [2] (setting [7]), 79% (active); in experiment [2] (setting [8]), 99% (active); in experiment [2] (at 50.0 µM), 77.9% (active). For the same compound, the growth inhibition in experiment [3] (setting [7]) was 92% (active); in experiment [3] (setting [8]), 99% (active); in experiment [3] (at 50.0 µM), 94.2% (active); in experiment [4] (setting [7]), 54%; in experiment [4] (setting [8]), 98% (active); in experiment [4] (at 50.0 µM) it was 86.9% (active). In addition, the growth inhibition in experiment [5] (setting [7]) is 85% (active); in experiment [5] (setting [8]) it was 99% (active); in experiment [5] (at 50.0 µM) it was 92.1% (active); in experiment [6] (setting [7]), 88% (active); in experiment [6] (setting [8]), 99% (active); in experiment [6] (at 50.0 µM), 96.6% (active).

Regarding `NC(=S)N/N=C/c1cn(CCCl)c2ccccc12`, the growth inhibition in experiment [1] (setting [7]) was 7%; in experiment [1] (setting [8]) it was 30%; in experiment [1] (at 50.0 µM), 57.5%; in experiment [2] (setting [7]), -49%; in experiment [2] (setting [8]) it was 49%; in experiment [2] (at 50.0 µM) it was 19.8%. Moreover, the growth inhibition in experiment [3] (setting [7]) is -17%; in experiment [3] (setting [8]), 63%; in experiment [3] (at 50.0 µM), 62.9%; in experiment [4] (setting [7]), 2%; in experiment [4] (setting [8]), 59%; in experiment [4] (at 50.0 µM), 42.9%. Besides, the growth inhibition in experiment [5] (setting [7]) was -11%; in experiment [5] (setting [8]) it was 56%; in experiment [5] (at 50.0 µM), 24.1%; in experiment [6] (setting [7]) it was -32%; in experiment [6] (setting [8]), 35%; in experiment [6] (at 50.0 µM) it was 45.9%.

On to `N#C/C(=C1C=C/C(=N/O)C=C/1Cl)c1ccccc1`, for which the growth inhibition is -3% in experiment [1] (setting [7]); -7% in experiment [1] (setting [8]); 21.7% in experiment [1] (at 50.0 µM); -7% in experiment [2] (setting [7]); 4% in experiment [2] (setting [8]); 24.3% in experiment [2] (at 50.0 µM). For the same compound, the growth inhibition is 4% in experiment [3] (setting [7]); 36% in experiment [3] (setting [8]); 51.9% in experiment [3] (at 50.0 µM); -15% in experiment [4] (setting [7]); 6% in experiment [4] (setting [8]); 69.5% in experiment [4] (at 50.0 µM). Also, the growth inhibition is 5% in experiment [5] (setting [7]); 18% in experiment [5] (setting [8]); 28.1% in experiment [5] (at 50.0 µM); -11% in experiment [6] (setting [7]); 10% in experiment [6] (setting [8]); 26.4% in experiment [6] (at 50.0 µM).

For `CN(C)C(=S)/N=c1\ss/c(=N\C(=S)N(C)C)n1-c1cccc(Cl)c1`, the growth inhibition is 6% in experiment [1] (setting [7]); 8% in experiment [1] (setting [8]); 95.9% (active) in experiment [1] (at 50.0 µM); 15% in experiment [2] (setting [7]); 2% in experiment [2] (setting [8]); 95.2% (active) in experiment [2] (at 50.0 µM). Also, the growth inhibition in experiment [3] (setting [7]) was 4%; in experiment [3] (setting [8]), 12%; in experiment [3] (at 50.0 µM), 94% (active); in experiment [4] (setting [7]), 4%; in experiment [4] (setting [8]), -13%; in experiment [4] (at 50.0 µM), 80.8% (active). Further, the growth inhibition is 3% in experiment [5] (setting [7]); -4% in experiment [5] (setting [8]); 96.2% (active) in experiment [5] (at 50.0 µM); 5% in experiment [6] (setting [7]); 3% in experiment [6] (setting [8]); 94.2% (active) in experiment [6] (at 50.0 µM).

As to `CC(C)C(Cl)CC/C(CBr)=C(\Cl)CCl` (stereo not given), the growth inhibition in experiment [1] (setting [7]) is 28%; in experiment [1] (setting [8]), 89% (active); in experiment [1] (at 50.0 µM) it was 75% (active); in experiment [2] (setting [7]), 29%; in experiment [2] (setting [8]) it was 92% (active); in experiment [2] (at 50.0 µM) it was 80.8% (active). The growth inhibition in experiment [3] (setting [7]) is 27%; in experiment [3] (setting [8]), 99% (active); in experiment [3] (at 50.0 µM) it was 92.4% (active); in experiment [4] (setting [7]) it was 24%; in experiment [4] (setting [8]), 96% (active); in experiment [4] (at 50.0 µM), 91.1% (active). For the same compound, the growth inhibition in experiment [5] (setting [7]) was 23%; in experiment [5] (setting [8]), 98% (active); in experiment [5] (at 50.0 µM), 92.3% (active); in experiment [6] (setting [7]) it was 28%; in experiment [6] (setting [8]), 97% (active); in experiment [6] (at 50.0 µM), 18.9%.

For the compound `Clc1ccc([O][In]([O]c2ccc(Cl)cn2)[O]c2ccc(Cl)cn2)nc1`, the growth inhibition was 1% in experiment [1] (setting [7]); 1% in experiment [1] (setting [8]); 68.2% in experiment [1] (at 50.0 µM); 8% in experiment [2] (setting [7]); 8% in experiment [2] (setting [8]); 72% (active) in experiment [2] (at 50.0 µM). Also, the growth inhibition in experiment [3] (setting [7]) was -1%; in experiment [3] (setting [8]), -1%; in experiment [3] (at 50.0 µM), 56%; in experiment [4] (setting [7]), -4%; in experiment [4] (setting [8]) it was -4%; in experiment [4] (at 50.0 µM), 38.9%. Further, the growth inhibition in experiment [5] (setting [7]) was -26%; in experiment [5] (setting [8]), -26%; in experiment [5] (at 50.0 µM), 48.2%; in experiment [6] (setting [7]), -5%; in experiment [6] (setting [8]), -5%; in experiment [6] (at 50.0 µM), 53.8%.

`CCOC(=O)c1c(Br)c(-c2ccc(Br)cc2)c(Br)n1C`: the growth inhibition in experiment [1] (setting [7]) is -6%; in experiment [1] (setting [8]) it was 1%; in experiment [1] (at 50.0 µM) it was 7.95%; in experiment [2] (setting [7]) it was -7%; in experiment [2] (setting [8]), -29%; in experiment [2] (at 50.0 µM) it was -16.1%. Besides, the growth inhibition is -11% in experiment [3] (setting [7]); -1% in experiment [3] (setting [8]); -6.25% in experiment [3] (at 50.0 µM); 29% in experiment [4] (setting [7]); -25% in experiment [4] (setting [8]); 24.1% in experiment [4] (at 50.0 µM). Also, the growth inhibition is -11% in experiment [5] (setting [7]); -15% in experiment [5] (setting [8]); -7% in experiment [5] (at 50.0 µM); -8% in experiment [6] (setting [7]); -12% in experiment [6] (setting [8]); -10.6% in experiment [6] (at 50.0 µM).

Turning to `COc1cc(CCN=Cc2cc(Cl)cc(Cl)c2O)c([N+](=O)[O-])cc1OC`, the growth inhibition was 60% in experiment [1] (setting [7]); 74% (active) in experiment [1] (setting [8]); 58.8% in experiment [1] (at 50.0 µM); 42% in experiment [2] (setting [7]); 55% in experiment [2] (setting [8]); 69.5% in experiment [2] (at 50.0 µM). The growth inhibition was 53% in experiment [3] (setting [7]); 95% (active) in experiment [3] (setting [8]); 62.4% in experiment [3] (at 50.0 µM); 35% in experiment [4] (setting [7]); 57% in experiment [4] (setting [8]); 43% in experiment [4] (at 50.0 µM). For the same compound, the growth inhibition in experiment [5] (setting [7]) is 51%; in experiment [5] (setting [8]), 94% (active); in experiment [5] (at 50.0 µM), 77.7% (active); in experiment [6] (setting [7]), 64%; in experiment [6] (setting [8]) it was 91% (active); in experiment [6] (at 50.0 µM), 62.6%.

In the case of `Cc1ccc(O)c(Cc2cccc(Cl)c2)c1`, the growth inhibition is -2% in experiment [1] (setting [7]); 99% (active) in experiment [1] (setting [8]); 99.3% (active) in experiment [1] (at 50.0 µM); -7% in experiment [2] (setting [7]); 99% (active) in experiment [2] (setting [8]); 99.5% (active) in experiment [2] (at 50.0 µM). The growth inhibition in experiment [3] (setting [7]) was -2%; in experiment [3] (setting [8]), 99% (active); in experiment [3] (at 50.0 µM), 99.5% (active); in experiment [4] (setting [7]) it was -21%; in experiment [4] (setting [8]) it was 99% (active); in experiment [4] (at 50.0 µM), 99% (active). Besides, the growth inhibition in experiment [5] (setting [7]) is -22%; in experiment [5] (setting [8]), 99% (active); in experiment [5] (at 50.0 µM), 99.3% (active); in experiment [6] (setting [7]), 0%; in experiment [6] (setting [8]), 99% (active); in experiment [6] (at 50.0 µM), 99.2% (active).
